Results on 10 molecules are retold here after PubChem BioAssay (NCI).

Assay in all cases: NCI-60 one-dose screen, 48 h (100 = growth as untreated, 0 = no growth, -100 = all killed)
Assay [1] concerns RPMI-8226 leukemia. The following applies: 10 µM unless noted.
For assay [2], the system named is OVCAR-5 ovarian. The following applies: 10 µM unless noted.
Assay [3] concerns OVCAR-4 ovarian. The following applies: 10 µM unless noted.
Assay [4] has as its system SK-OV-3 ovarian. The following applies: 10 µM unless noted.
Assay [5] deals with OVCAR-3 ovarian. Particulars: 10 µM unless noted.
Assay [6] concerns HS 578T breast. Particulars: 10 µM unless noted.
Assay [7] deals with T-47D breast. The following applies: 10 µM unless noted.
Assay [8] concerns BT-549 breast. Particulars: 10 µM unless noted.
In assay [9] the test system is MDA-MB-435 melanoma. The following applies: 10 µM unless noted.
The test system of assay [10] is SW-620 colon. The following applies: 10 µM unless noted.
Assay [11] deals with MCF7 breast. Particulars: 10 µM.
In assay [12] the test system is HCT-116 colon. The following applies: 10 µM unless noted.
Assay [13] deals with KM12 colon. Particulars: 10 µM unless noted.
The test system of assay [14] is OVCAR-8 ovarian. Particulars: 10 µM unless noted.
The subject of assay [15] is IGROV1 ovarian. The following applies: 10 µM unless noted.
In assay [16] the test system is NCI/ADR-RES ovarian. The following applies: 10 µM unless noted.
Assay [17] relates to HCC-2998 colon. The following applies: 10 µM unless noted.

The panel holds about 83,000 compounds, 20% with a hit somewhere; the sample as a whole holds those more often.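 Each cell line was grown in a 96-well plate and treated with one concentration of compound for 48 hours. Values below 10 were considered active.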 Values without a mark were called inactive. Calls of active or inactive are those of the source.

With `COc1cccc(C(=O)Cn2cc(/C=C(\C#N)S(=O)(=O)c3ccccc3)c3ccccc32)c1`, the growth is 72.2% in assay [1]; 47.9% in assay [2]; 95.6% in assay [3]; 85% in assay [4]; 103% in [5]; 106% in assay [6]. The growth was 91.6% in assay [7]; 103% in assay [8]; 113% in assay [9]; 95.5% in [10]; 94.5% in [11]; 83.9% in assay [12]. Also, the growth in assay [13] was 107%.
On to `O=C(CCc1nnc2sc(-c3ccc(Cl)cc3Cl)nn12)c1nc2ncccc2[nH]1`, for which the growth in assay [14] is 0.0907% (active); in assay [2] it was -49.3% (active); in assay [3], -37.7% (active); in assay [4], 36.1%; in assay [15] it was -14.8% (active); in assay [5] it was -68.7% (active). Also, the growth in assay [6] was 0.818% (active); in [16], -3.89% (active); in assay [7], -26.3% (active); in [9] it was -31.2% (active); in assay [10], -30.4% (active); in assay [11], 6.03% (active). Besides, the growth is -73.6% (active) in assay [12], -71.6% (active) in assay [17] and -52.2% (active) in [13].
Turning to `COc1ccc(C2=NN(/C=C3\SC(=O)NC3=Nc3ccc(F)cc3)C(c3ccc(F)cc3)C2)cc1` (stereo not given), the growth is 95.3% in assay [14]; 96.1% in assay [2]; 101% in assay [3]; 102% in assay [4]; 97.9% in assay [15]; 104% in [5]. Moreover, the growth in assay [6] was 99%; in [16] it was 103%; in [7], 89.7%; in [8], 98%; in assay [9], 106%; in assay [10], 99.2%. Moreover, the growth is 94.5% in assay [11], 105% in assay [12], 101% in assay [17] and 98.2% in assay [13].
Turning to `O=C(/C=C/c1ccccn1)c1ccc(OCc2nnc(-c3ccc(Cl)cc3)o2)cc1`, the growth was 20.8% in assay [14]; 89.6% in assay [2]; 31% in [3]; 26.8% in assay [4]; -22.6% (active) in assay [15]; 65.7% in assay [6]. The growth is 42.5% in assay [16]; -13.7% (active) in [7]; 16.5% in assay [8]; -66.2% (active) in assay [9]; -43.6% (active) in [10]; -28.3% (active) in assay [11]. Further, the growth in assay [12] was -71.6% (active); in assay [17], 28%; in assay [13], -69.9% (active).
As for `Cc1ccc(C(=O)c2oc3ccc4c(C)cc(=O)oc4c3c2C)cc1`, the growth was 0.992% (active) in assay [1]; 66% in assay [2]; 33.9% in [3]; 28.7% in [5]; 86.5% in assay [6]; 29.5% in [16]. Moreover, the growth in assay [7] was 14.8%; in assay [8], 40.8%; in [9], 29.7%; in [10], 23.2%; in [11], 9.99% (active); in assay [12], 21.7%. Moreover, the growth in assay [13] was 17.8%.
With `CN1CCN(Cc2ccc(C(=O)Nc3cncc(C#Cc4cnc5cccnn45)c3)cc2C(F)(F)F)CC1`, the growth in [14] was 78.7%; in assay [2] it was 47.2%; in [3], 41.8%; in assay [4] it was 78.9%; in assay [15], 31.5%; in [5] it was 63.3%. The growth in [6] was 54.8%; in assay [16], 91.6%; in [7], 81.2%; in assay [8] it was 78.3%; in [9], 57.7%; in [10], 21.8%. For the same molecule, the growth in assay [11] is 20.4%; in assay [12], 13%; in assay [17], 90%; in [13], 12.7%.
With `O=C1C(=O)c2c(ccc3ccccc23)-c2ccccc21`, the growth is 2.95% (active) in assay [14]; -22.4% (active) in assay [2]; -95.3% (active) in [3]; 91.5% in assay [4]; -21.4% (active) in assay [15]; -25.5% (active) in assay [5]. In addition, the growth in [6] is -8.76% (active); in assay [16], -1.89% (active); in [7] it was -48.6% (active); in assay [8] it was -72.6% (active); in assay [9], -58.6% (active); in assay [10] it was -73% (active). Moreover, the growth was -47.6% (active) in assay [11], -53.8% (active) in assay [12] and 18.4% in [13].
With `COc1ccc(Cn2c(Br)c3c(c2-c2cc(OC)c(OC)c(OC)c2)CCc2sc(NC(C)=O)nc2-3)cc1`, the growth in [14] is 60.4%; in assay [2], 96.8%; in [3], 49.8%; in assay [4] it was 35.5%; in assay [15] it was 6.54% (active); in assay [5], -14.4% (active). The growth was 24.6% in assay [6]; 27.1% in assay [16]; 37.2% in assay [7]; 74.2% in [8]; -57% (active) in assay [9]; 20.5% in assay [10]. In addition, the growth in assay [11] is 16.3%; in assay [12], 40.7%; in assay [17], 70.2%; in assay [13] it was 30.4%.
`COc1ccc(CSc2nnc(SCC(=O)Nc3ccc(Cl)cc3)s2)cc1`: the growth was 84.4% in [14]; 90.6% in assay [2]; 84.7% in assay [3]; 103% in [4]; 63.6% in [15]; 91.2% in [5]. Moreover, the growth in assay [6] was 75.6%; in [16], 47.6%; in [7], 67.2%; in [8], 69%; in assay [9] it was 67.2%; in assay [10], 52%. Further, the growth in assay [11] is 63.8%; in [12], 70.8%; in assay [17] it was 72.6%; in [13], 44.8%.
With `Clc1ccc(-c2nnc(COc3ccc(C4=NNC(c5ccco5)C4)cc3)o2)cc1` (stereo not given), the growth in assay [14] is 96.6%; in assay [2] it was 95%; in assay [3], 77%; in assay [4], 98.2%; in [15], 85.4%; in [5], 91.3%. Moreover, the growth is 95.7% in [6]; 72.6% in [16]; 25.7% in [7]; 93.1% in [9]; 94.5% in assay [10]; 17.3% in assay [11]. Moreover, the growth in [12] was 86.1%; in assay [17], 82.3%; in assay [13], 70.9%.
